As usually defined, the inhibition is the change of the read-out against control, counted positive when it falls.

Each structure is given as a SMILES string. Where “and” joins values, the source holds several entries; their conditions need not be identical. Identical values can stand only once. The campaign covered roughly 260,000 compounds. About 1,500 (0.58%) were called active. Roughly 5% stayed inconclusive and do not appear here. Only a sample is shown. Potency and affinity values are given separately. A number with no mark means an inactive call.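 Rule for the calls: active = inhibition above a set limit at one or more doses, reproduced on every date tested; inconclusive = results disagree between test dates, or hit never tested in dose response; inactive = the rest.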

The target of the assay is Virion infectivity factor (Human immunodeficiency virus type 1 group M subtype B (isolate BH10)) + Virion infectivity factor (Human immunodeficiency virus type 1 group M subtype B (isolate BRU/LAI)) + Virion infectivity factor (Human immunodeficiency virus type 1 group M subtype B (isolate PCV12)) + Virion infectivity factor (Human immunodeficiency virus type 1 group M subtype B (isolate HXB2)) + DNA dC->dU-editing enzyme APOBEC-3G (Homo sapiens) (UniProt P69720+P69721+P69722+P69723+Q9HC16). Put plainly: HIV-1 Vif–A3G interaction blockers – biochemical, TR-FRET, GST-Vif 1-94, biotin-A3G peptide, dose response retest, primary screen (AID 1117319).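 Note: Vif residues 1-94 fused to GST binding biotinylated APOBEC3G peptide 110-148; 0% = full assay without inhibitor and 100% = GST in place of GST-Vif.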 Conditions: TR-FRET GST-Vif / biotin-A3G peptide binding; hits give high values. (In general: TR-FRET usually uses a lanthanide donor and a delayed reading to cut background.)
In the case of `Cc1ccc(C)c(Nc2nc(-c3ccncc3)nc3ccccc23)c1`, the inhibition is -7.92%.
With `O=C(OCc1ccccn1)c1ccc(COc2ccc3ccccc3c2)o1`, the inhibition is 14.9%.
With `N#CC(C(=O)NCCc1ccccc1)c1nc2ccccc2nc1N1CCOCC1` (stereo not given) the figure was -2.43%.
As for `CCCCCCNC(=O)C(C#N)c1nc2ccccc2nc1N1CCOCC1` (stereo not given), the inhibition was 5.51%.
For `Cc1nn(-c2ccccc2)c2sc(C(=O)N3CCCCC3)cc12`, the inhibition is -2.58%.
Turning to `CCCCN1C(=O)C(=O)N(CC(=O)c2ccc[nH]2)C1=O`, the inhibition is 5.74%.
In the case of `CCOC(=O)N1CCC(n2c(SCC(=O)Nc3nccs3)nc3ccsc3c2=O)CC1`, the inhibition is -7.21% and 20.2%.
On to `COc1ccc(NC(=S)NCc2cccs2)cc1`, for which the inhibition is 0.47%.
Consider `COC(=O)c1[nH]c2ccccc2c1NC(=O)CN1CCN(Cc2ccc3c(c2)OCO3)CC1`, for which the inhibition is -1.82%.
`CCN(CC(=O)Nc1c(C(=O)OC)[nH]c2ccc(Cl)cc12)c1ccc2c(c1)OCO2`: the inhibition is 0.99%.
Take `COc1ccc(OCCN(C)C(=O)c2cccc(S(=O)(=O)N(C)c3ccccc3)c2)cc1`: the inhibition was -4.53%.
Under `CN(C)c1ccc(/C=C/C=C2/SC(=S)N(c3ccccc3)C2=O)cc1` stands 19.3%; under `O=C(O)c1ccc(N2C(=O)/C(=C/C=C/c3ccccc3)SC2=S)cc1`, 7.15%.
Consider `O=C1S/C(=C\c2cccs2)C(=O)N1c1ccc(O)cc1`, for which the inhibition is -10.4%.
As for `Cn1cccc1/C=C1\SC(=O)N(c2ccc(O)cc2)C1=O`, the inhibition is 4.46%.
In the case of `CC1(C)N=C(c2ccc(Cl)cc2)C(=O)N1`, the inhibition is -0.69%.
For `CNC(=O)c1ccsc1NC(=O)C1CCCN1S(=O)(=O)c1cccs1` (stereo not given), the inhibition is -0.6%.
For the compound `O=C1N=C(N2CCOCC2)S/C1=C\c1cccs1`, the inhibition was -6.4%.
With `O=C1N=C(N2CCOCC2)S/C1=C\c1ccc(-c2ccccc2Cl)o1`, the inhibition was 21.8%.
`O=C1N=C(N2CCOCC2)S/C1=C/c1cccs1`: the inhibition is 1.92%.
As to `Cc1ccccc1-c1ccc(/C=C2/SC(N3CCOCC3)=NC2=O)o1`, the inhibition was 6.07%.
With `NC1=NC(=O)C(=Cc2ccccc2)S1`, the inhibition is 1.08%.
With `NC1=NC(=O)/C(=C/c2cccs2)S1`, the inhibition was 10%.
As for `O=C1N=C(N2CCCC2)S/C1=C\c1ccccc1`, the inhibition was 27.9%.
For `Cc1ccc(-c2ccc(/C=C3\SC(N4CCOCC4)=NC3=O)o2)cc1`, the inhibition is 6.18%.
Under `O=C(CCc1nnc(CCc2ccccc2)o1)N1CCCCC1CCn1cccn1` (stereo not given) stands -2.83%.
With `CC(=O)NCCn1c(SCc2ccc(C)cc2C)nc2ccccc2c1=O` the figure was -4.41%; with `COCc1cc(=O)[nH]c(N2CCN(C(=O)c3ccco3)CC2)n1`, -8.81%; with `CCOc1ccc(NC(=O)c2cc3c(=O)n(C)c4ccccc4c3n2C)cc1`, -12%.
Regarding `O=C(CNC(=O)c1cc2ccccc2o1)NCc1cccs1`, the inhibition is 15.4%.
Take `Clc1ccc(NCn2cncn2)nc1`: the inhibition was 10.8%.
As to `CCc1cccc(C)c1NC(=O)CO/N=C(\C)c1cc2ccccc2o1`, the inhibition is -0.14%.
As to `CC(OC(=O)CCC1CCCCC1)C(=O)Nc1ccc(S(N)(=O)=O)cc1` (stereo not given), the inhibition was 6.23%.
With `Cc1oc2c(O)c(O)ccc2c(=O)c1-c1cnn(-c2ccccc2)c1`, the inhibition was 28.2%.
Regarding `O=C(O)c1cccc2cc(-c3ccccc3)oc(=O)c12`, the inhibition was 3%.
On to `Nc1c(O)ccc2c1C(=O)c1ccccc1C2=O`, for which the inhibition was 10.2%.
Turning to `O=C(O)c1cccc(-c2ccccc2)c1O`, the inhibition was 2.46%.
As to `CCOC(=O)C(C#N)=C1CCN(Cc2ccccc2)CC1`, the inhibition was -5.62%.
On to `Cc1ccc(C(=O)NC(=S)Nc2ccc(S(=O)(=O)N3CCN(C)CC3)cc2)cc1`, for which the inhibition was 1.48%.
Take `CN1CCN(S(=O)(=O)c2ccc(NC(=S)NC(=O)c3ccccc3)cc2)CC1`: the inhibition was 0.13%.
As to `COc1ccc(CNC(=O)COC(=O)c2c(NC(C)=O)sc(C)c2C)cc1OC`, the inhibition was 1.62%.
Under `O=C(O)C1CC(=O)N(c2ccc(OCc3ccc(Cl)cc3Cl)cc2)C1` (stereo not given) stands 4.2%; under `N#CC(C#N)=c1ccc2c(c1)N1C3=C(CCCC3)CC3CCCCC31N=2` (stereo not given), 20.5%; under `CC(CCc1ccccc1)NC(=O)C1CCN(S(=O)(=O)N2CCOCC2)CC1` (stereo not given), -3.69%.
For `COC(=O)c1ccc(-n2nc(C(F)(F)F)c3c2-c2ccoc2CC3)cc1`, the inhibition was 14.2%.
Take `O=C(O)c1ccc(-n2nc(C(F)(F)F)c3c2CCCC3)cc1`: the inhibition is 0.77%.
With `O=C(CCn1c(=S)oc2ccccc21)NC1CCCCCCC1` the figure was -0.87%.
With `CCCC1CC(C#N)N(N(C)C)C1=C(C#N)C#N` (stereo not given), the inhibition was -4.37%.
On to `CN1c2ccccc2C(O)=C(C(=S)Nc2ccc(F)c(Cl)c2)S1(=O)=O`, for which the inhibition was -0.79%.
In the case of `Cc1ccc(NC(=S)C2=C(O)c3sccc3N(C)S2(=O)=O)cc1`, the inhibition was 10.2%.
On to `CC(C)n1ncc2c(C(=O)NCCc3ccc(S(N)(=O)=O)cc3)cc(C3CC3)nc21`, for which the inhibition is 1.54%.
On to `COc1ccc(CCNC(=O)Cn2cnc3c(cnn3C(C)(C)C)c2=O)cc1OC`, for which the inhibition is -3.55%.
With `COc1ccc(C(=O)Nc2nc3ccc(S(C)(=O)=O)cc3s2)cc1` the figure was -53.8%; with `Cc1cc(C)nc(NS(=O)(=O)c2ccc(N/C=C/C(=O)c3ccc(Cl)c(Cl)c3)cc2)n1`, 32.2%; with `Cc1ccc(C(=O)OCC(=O)Nc2ccc(S(N)(=O)=O)cc2)c(O)c1`, -10.3%.
With `Cc1ccc(NC(=O)COC(=O)c2ccc(S(=O)(=O)N3CCCC3)cc2)cc1`, the inhibition was -1.07%.
For `Cc1ccc(NC(=O)CNc2cccc(C)c2C)c(C)c1`, the inhibition was 21.8%.
For the compound `NS(=O)(=O)c1ccc(N=Nc2c(O)ccc3ccccc23)cc1`, the inhibition is 9.6%.
Under `Nc1nc(N)c(N=Nc2ccc(S(N)(=O)=O)cc2)c(=O)[nH]1` stands 1.9%; under `CN(C)c1ccc(N=Nc2ccc(S(N)(=O)=O)cc2)cc1`, 5.84%; under `Cc1c(C#N)c(O)[nH]c(=O)c1N=Nc1ccc(S(N)(=O)=O)cc1`, 3.16%.
Under `CCOC(=O)c1csc(NC(=O)CN2CCOCC2)n1` stands -8.71%; under `Cc1cccc(N2CCN(Cc3nc(-c4cccc(Oc5ccccc5)c4)oc3C)CC2)n1`, 3.4%; under `CCN(CC)S(=O)(=O)c1cccc(NC(=O)C2SC(=Nc3ccc(C)cc3C)C(C(=O)NCC3CCCO3)=C2N)c1` (stereo not given), 2.72%.
Under `Cc1cc2cc(C(=O)N3CCc4c([nH]c5ccccc45)C3c3ccccn3)ccc2o1` (stereo not given) stands 10.8%.
Regarding `O=C(c1ccccc1)c1ccccc1C(=O)N1CCOCC1`, the inhibition is 5.31%.
As to `CC(=O)N1c2ccc(Cl)cc2C2C=CCC2C1c1cccc2ccccc12` (stereo not given), the inhibition was 19.4%.
On to `COc1cccc(C2Nc3c(F)cc(Br)cc3C3C=CCC32)c1OC` (stereo not given), for which the inhibition is 5.44%.
For `Cc1ccc(C)c(NC(=O)C2CC=CCC2C(=O)O)c1` (stereo not given), the inhibition is -2.09%.
For the compound `O=C(c1ccccc1O)N1CCOCC1`, the inhibition was -1.64%.
With `O=C(O)C1C=CC(C(=O)O)c2ccccc21` (stereo not given) the figure was -4.89%; with `COc1ccccc1C1CCN(C(=O)c2ccccc2)CC1`, 6.08%.
Under `CCC(C)[C@H](NC(=O)C1CCN(C(=O)[C@H](Cc2ccccc2)NC(=O)OC(C)(C)C)CC1)C(=O)O` (stereo not given in full) stands 7.73%; under `Cc1ccc(C(=O)NNC(=O)c2ccc3ccccc3c2)cc1`, 1.23%; under `O=C(c1ccc(S(=O)(=O)N2CCCCCC2)cc1)N1CCN(c2ccccn2)CC1`, -5.37%.
Turning to `Cc1cc(C(=O)N2CCc3c([nH]c4ccccc34)C2c2c(F)cccc2Cl)no1` (stereo not given), the inhibition was -4.57%.
For the compound `O=C(Nc1ccc(S(=O)(=O)N2CCOCC2)cc1)c1cc(-c2ccccc2O)n[nH]1`, the inhibition was -5.69%.
Consider `CSCCC(NS(=O)(=O)c1ccc(C)cc1)C(=O)NCC(C)(C)N1CCOCC1` (stereo not given), for which the inhibition was 26.5%.
In the case of `CCOc1cc(C(=O)Oc2cc(C)[nH]c(=O)c2[N+](=O)[O-])cc(OCC)c1OCC`, the inhibition is -2.15%.
With `CC(C)C(=O)Nc1nnc(-c2ccco2)s1` the figure was -4.43%; with `CCCC(=O)Nc1nnc(-c2ccco2)s1`, 5.96%.
Regarding `O=C(COC(=O)Cn1cnc2ccccc2c1=O)NCc1ccccc1`, the inhibition was -5.43%.
Regarding `Cc1nn(Cc2ccccc2)c(C)c1C(=O)OCC(=O)c1cc(C)n(CC(F)(F)F)c1C`, the inhibition is 13.3%.
For `COCCn1c(C)cc(C(=O)COC(=O)c2c(C)nn(Cc3ccccc3)c2C)c1C`, the inhibition is 15.2%.
`C=CCOc1ccc(CNc2nccs2)cc1OC`: the inhibition was -2.98%.
Regarding `Cn1nnnc1SCc1cc(=O)n2ccsc2n1`, the inhibition is 8.97%.
With `COc1ccc(OCCNC(=S)Nc2cccc3ccccc23)cc1` the figure was 2.41%.
Under `O=C(NC(NC(=S)Nc1cccc(C(=O)O)c1)C(Cl)(Cl)Cl)OCc1ccccc1` (stereo not given) stands 16%; under `CCCCOC(=O)c1cc(C)nc2ccc(Br)cc12`, 10.8%.
`CC1=C(C(=O)Nc2ccccc2)C(c2ccco2)NC(=S)N1` (stereo not given): the inhibition was -0.58%.
On to `CC1=C(C(=O)Nc2ccccc2)C(c2ccco2)NC(=O)N1` (stereo not given), for which the inhibition is -0.31%.
On to `N#C/C(=C\c1cccs1)C(=O)N1CCOCC1`, for which the inhibition is 4.24%.
With `CCOc1ccc(-n2cc(C(=O)NCCOC)c3cc(OC)c(OC)cc3c2=O)cc1`, the inhibition is -0.11%.
With `CC1=CCC2C(=O)N(c3ccc4ccccc4n3)C(=O)C2C1` (stereo not given) the figure was 3.04%; with `O=C(COC(=O)c1n[nH]c(=O)c2ccccc12)c1ccc(Cl)cc1`, -6%.

The record behind these values is PubChem BioAssay AID1117319 (Southern Research Institute, 2015).
